# Reference: PMC7862700, “An all-to-all approach to the identification of sequence-specific readers for epigenetic DNA modifications on cytosine”
# How the values were obtained:
# Experiment in all cases: DAPPL (digital affinity profiling via proximity ligation, sequencing); 10 mM Tris-HCl pH 7.5, 50 mM NaCl, 1 mM DTT, 4% glycerol, room temperature, 30 min; GST-TFs on glutathione beads, 16-mer random dsDNA library, 0.1% formaldehyde crosslink after washing; high values mean tight binding
# Conditions in all cases: protein: recombinant; tags: N-terminal GST; dsDNA, one strand shown
# ELK1 = target: T1, ELK1 (Homo sapiens, UniProt P19419 1-428)
# T1 sequence: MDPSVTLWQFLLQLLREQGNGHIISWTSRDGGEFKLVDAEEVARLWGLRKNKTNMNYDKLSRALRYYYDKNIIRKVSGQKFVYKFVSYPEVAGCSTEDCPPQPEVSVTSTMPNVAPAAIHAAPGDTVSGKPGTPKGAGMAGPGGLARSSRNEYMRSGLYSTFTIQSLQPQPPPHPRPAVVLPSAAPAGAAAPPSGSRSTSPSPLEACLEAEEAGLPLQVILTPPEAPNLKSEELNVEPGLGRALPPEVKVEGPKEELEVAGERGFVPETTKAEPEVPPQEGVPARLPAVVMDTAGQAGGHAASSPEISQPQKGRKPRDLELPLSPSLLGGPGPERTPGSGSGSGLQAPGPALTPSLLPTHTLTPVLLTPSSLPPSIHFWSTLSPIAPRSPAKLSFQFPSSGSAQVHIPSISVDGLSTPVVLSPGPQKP
# In short: (§1)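 After expression in yeast as GST fusions, human transcription factors were bound to glutathione beads, DNA-barcoded and mixed with a tag-only sample. The pools were incubated with 200 nmole of a 16-mer random double-stranded DNA library in Tris/NaCl/DTT/glycerol buffer (30 min, room temperature), washed and crosslinked with 0.1% formaldehyde. Proximity ligation with BsaI/T4 ligase ran for 1 h at 37 °C, before PCR amplification and sequencing on an Illumina NextSeq500. Binding signal is a hexamer's read frequency for a factor divided by its frequency for the tag-only sample.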
# GABPA = target: T2, GABPA (Homo sapiens, UniProt Q06546 1-454)
# T2 sequence: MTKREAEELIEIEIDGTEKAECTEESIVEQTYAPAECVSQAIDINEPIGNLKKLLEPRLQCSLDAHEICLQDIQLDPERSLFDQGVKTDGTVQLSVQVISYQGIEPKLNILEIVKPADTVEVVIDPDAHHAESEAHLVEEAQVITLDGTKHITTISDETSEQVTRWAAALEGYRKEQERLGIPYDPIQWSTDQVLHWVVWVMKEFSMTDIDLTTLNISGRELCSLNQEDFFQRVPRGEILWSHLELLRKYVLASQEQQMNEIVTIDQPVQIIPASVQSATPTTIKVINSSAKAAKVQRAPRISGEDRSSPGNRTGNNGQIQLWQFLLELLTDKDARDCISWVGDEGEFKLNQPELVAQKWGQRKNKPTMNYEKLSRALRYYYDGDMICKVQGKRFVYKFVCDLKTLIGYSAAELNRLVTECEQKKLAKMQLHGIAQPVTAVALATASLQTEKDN
# In short: as §1
# ERG = target: T3, ERG (Homo sapiens, UniProt P11308 1-479)
# T3 sequence: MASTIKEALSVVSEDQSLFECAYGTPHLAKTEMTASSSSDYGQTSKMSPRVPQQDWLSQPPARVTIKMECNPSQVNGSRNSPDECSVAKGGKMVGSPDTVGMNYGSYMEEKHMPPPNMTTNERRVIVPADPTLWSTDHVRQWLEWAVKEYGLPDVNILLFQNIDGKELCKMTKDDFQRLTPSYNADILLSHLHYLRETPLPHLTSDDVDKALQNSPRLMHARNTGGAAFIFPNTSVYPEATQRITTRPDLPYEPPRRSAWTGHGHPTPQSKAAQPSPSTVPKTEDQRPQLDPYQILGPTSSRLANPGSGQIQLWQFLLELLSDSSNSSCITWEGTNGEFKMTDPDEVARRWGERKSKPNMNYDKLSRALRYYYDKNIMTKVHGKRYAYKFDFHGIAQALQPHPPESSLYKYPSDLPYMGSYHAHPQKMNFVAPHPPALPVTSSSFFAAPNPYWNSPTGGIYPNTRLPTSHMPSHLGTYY
# In short: as §1
# ELF1 = ELF1 (Homo sapiens, UniProt P32519 1-619)
# Sequence of ELF1 (P32519 whole entry): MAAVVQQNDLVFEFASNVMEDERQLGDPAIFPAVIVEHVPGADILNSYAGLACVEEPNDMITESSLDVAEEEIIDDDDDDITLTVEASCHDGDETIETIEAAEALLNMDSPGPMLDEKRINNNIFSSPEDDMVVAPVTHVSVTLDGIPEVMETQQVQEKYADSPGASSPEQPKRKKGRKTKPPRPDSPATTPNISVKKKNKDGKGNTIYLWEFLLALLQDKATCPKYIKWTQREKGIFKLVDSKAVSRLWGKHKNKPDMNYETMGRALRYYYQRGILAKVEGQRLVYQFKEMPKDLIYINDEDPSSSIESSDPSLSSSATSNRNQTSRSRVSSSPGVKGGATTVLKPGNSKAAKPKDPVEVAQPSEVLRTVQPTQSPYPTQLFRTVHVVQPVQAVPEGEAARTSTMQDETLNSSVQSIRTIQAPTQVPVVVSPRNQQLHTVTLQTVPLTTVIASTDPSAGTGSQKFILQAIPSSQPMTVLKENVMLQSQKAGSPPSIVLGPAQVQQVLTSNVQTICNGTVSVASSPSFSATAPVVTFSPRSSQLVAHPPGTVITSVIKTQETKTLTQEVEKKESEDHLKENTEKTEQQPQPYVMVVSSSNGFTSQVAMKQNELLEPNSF
# In short: as §1
# SPIB = SPIB (Homo sapiens, UniProt Q01892 1-262)
# Sequence of SPIB (Q01892 whole entry): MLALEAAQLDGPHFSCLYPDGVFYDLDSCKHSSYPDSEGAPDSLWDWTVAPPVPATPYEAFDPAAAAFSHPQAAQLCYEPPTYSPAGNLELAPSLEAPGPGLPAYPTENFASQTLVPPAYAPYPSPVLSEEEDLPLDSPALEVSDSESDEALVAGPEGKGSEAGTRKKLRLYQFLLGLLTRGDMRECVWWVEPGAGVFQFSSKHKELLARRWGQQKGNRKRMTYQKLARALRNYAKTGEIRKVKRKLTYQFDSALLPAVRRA
# In short: as §1
# ETV5 = ETV5 (Homo sapiens, UniProt P41161 1-510)
# Sequence of ETV5 (P41161 whole entry): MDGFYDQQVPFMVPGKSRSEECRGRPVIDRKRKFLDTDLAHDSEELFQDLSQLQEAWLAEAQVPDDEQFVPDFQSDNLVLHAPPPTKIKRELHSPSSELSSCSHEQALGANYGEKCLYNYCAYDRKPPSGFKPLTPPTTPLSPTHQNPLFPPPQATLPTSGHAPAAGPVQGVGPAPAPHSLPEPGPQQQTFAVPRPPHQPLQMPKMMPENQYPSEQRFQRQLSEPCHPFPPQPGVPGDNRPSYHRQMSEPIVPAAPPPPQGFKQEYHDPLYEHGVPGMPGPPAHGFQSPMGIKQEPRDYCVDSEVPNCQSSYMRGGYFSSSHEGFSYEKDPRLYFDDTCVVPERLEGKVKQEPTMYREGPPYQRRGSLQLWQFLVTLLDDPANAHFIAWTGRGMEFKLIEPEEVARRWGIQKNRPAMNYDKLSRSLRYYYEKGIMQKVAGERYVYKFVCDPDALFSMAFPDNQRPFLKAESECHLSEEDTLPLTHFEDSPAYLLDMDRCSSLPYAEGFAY
# In short: as §1
# ELF4 = ELF4 (Homo sapiens, UniProt Q99607 1-663)
# Sequence of ELF4 (Q99607 whole entry): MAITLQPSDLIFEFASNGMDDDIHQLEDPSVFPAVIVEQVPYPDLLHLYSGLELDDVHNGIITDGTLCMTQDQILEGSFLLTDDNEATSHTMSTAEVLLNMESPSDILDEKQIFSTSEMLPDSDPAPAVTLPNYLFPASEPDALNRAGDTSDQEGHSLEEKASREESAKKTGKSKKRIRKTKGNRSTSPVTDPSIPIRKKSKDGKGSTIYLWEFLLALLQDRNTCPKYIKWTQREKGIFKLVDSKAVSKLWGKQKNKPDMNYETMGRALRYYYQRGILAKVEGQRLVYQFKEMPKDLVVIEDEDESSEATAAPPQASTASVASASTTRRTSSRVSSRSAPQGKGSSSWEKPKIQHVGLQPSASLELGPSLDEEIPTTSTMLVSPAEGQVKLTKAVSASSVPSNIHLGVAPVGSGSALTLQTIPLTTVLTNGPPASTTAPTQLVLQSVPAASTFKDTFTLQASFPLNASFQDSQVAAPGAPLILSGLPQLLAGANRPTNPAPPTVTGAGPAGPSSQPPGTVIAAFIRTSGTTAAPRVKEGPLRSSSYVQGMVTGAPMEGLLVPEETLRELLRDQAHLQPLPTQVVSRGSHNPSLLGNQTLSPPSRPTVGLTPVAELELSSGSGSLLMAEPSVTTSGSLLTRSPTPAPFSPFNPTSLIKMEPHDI
# In short: as §1
# ELK4 = target: T4, ELK4 (Homo sapiens, UniProt P28324-2 1-405)
# T4 sequence: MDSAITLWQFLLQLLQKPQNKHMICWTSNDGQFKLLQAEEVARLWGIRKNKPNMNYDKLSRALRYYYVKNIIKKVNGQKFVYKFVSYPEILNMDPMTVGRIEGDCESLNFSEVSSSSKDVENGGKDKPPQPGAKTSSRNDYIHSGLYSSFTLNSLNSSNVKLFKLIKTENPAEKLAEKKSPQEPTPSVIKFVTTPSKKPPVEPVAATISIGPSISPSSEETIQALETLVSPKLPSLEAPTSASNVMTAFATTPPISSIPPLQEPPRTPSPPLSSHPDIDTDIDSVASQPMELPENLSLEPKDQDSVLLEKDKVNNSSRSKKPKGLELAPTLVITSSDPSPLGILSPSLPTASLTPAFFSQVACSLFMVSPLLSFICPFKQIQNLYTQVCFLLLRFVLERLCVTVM
# In short: as §1
# ETV1 = ETV1 (Homo sapiens, UniProt P50549 1-477)
# Sequence of ETV1 (P50549 whole entry): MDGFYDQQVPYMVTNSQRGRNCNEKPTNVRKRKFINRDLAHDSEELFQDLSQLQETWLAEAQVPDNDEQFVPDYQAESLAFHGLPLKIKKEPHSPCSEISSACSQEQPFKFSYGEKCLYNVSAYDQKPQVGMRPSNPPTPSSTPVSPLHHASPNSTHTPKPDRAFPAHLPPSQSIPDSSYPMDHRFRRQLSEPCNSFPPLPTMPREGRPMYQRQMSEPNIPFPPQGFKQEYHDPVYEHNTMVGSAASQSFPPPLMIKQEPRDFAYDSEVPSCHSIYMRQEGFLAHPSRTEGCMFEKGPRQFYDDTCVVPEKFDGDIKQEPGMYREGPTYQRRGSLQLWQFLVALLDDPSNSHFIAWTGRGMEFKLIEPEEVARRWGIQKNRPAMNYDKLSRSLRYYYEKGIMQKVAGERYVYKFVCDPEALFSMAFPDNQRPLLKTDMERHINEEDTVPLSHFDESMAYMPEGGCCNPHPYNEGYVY
# In short: as §1
# ERF = target: T5, ERF (Homo sapiens, UniProt P50548 1-548)
# T5 sequence: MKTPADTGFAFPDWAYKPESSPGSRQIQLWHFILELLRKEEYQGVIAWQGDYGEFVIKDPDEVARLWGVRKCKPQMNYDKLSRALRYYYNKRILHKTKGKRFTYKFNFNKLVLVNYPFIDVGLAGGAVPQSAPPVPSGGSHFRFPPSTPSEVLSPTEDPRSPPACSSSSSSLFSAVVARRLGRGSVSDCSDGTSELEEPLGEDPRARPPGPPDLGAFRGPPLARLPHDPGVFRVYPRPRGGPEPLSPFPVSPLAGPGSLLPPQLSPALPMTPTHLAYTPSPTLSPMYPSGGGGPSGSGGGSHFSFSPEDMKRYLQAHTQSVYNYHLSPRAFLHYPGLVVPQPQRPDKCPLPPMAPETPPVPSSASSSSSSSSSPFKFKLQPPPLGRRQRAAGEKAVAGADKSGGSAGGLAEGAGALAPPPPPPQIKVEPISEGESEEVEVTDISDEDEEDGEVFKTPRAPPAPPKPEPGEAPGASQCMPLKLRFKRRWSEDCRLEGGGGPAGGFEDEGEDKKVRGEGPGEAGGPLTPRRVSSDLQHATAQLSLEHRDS
# In short: as §1
# ETV3L = target: T6, ETV3L (Homo sapiens, UniProt Q6ZN32 1-361)
# T6 sequence: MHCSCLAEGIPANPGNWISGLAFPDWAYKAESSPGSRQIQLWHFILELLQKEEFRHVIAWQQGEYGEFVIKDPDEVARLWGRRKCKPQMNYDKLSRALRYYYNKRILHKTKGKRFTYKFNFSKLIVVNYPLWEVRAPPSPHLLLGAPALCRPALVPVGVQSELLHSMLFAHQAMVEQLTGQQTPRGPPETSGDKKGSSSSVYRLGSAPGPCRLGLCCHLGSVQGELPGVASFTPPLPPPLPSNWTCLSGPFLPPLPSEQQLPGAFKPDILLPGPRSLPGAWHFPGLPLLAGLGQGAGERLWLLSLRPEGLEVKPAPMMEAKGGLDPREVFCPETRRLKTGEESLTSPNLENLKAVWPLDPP
# In short: as §1
# ETS2 = target: T7, ETS2 (Homo sapiens, UniProt P15036 1-469)
# T7 sequence: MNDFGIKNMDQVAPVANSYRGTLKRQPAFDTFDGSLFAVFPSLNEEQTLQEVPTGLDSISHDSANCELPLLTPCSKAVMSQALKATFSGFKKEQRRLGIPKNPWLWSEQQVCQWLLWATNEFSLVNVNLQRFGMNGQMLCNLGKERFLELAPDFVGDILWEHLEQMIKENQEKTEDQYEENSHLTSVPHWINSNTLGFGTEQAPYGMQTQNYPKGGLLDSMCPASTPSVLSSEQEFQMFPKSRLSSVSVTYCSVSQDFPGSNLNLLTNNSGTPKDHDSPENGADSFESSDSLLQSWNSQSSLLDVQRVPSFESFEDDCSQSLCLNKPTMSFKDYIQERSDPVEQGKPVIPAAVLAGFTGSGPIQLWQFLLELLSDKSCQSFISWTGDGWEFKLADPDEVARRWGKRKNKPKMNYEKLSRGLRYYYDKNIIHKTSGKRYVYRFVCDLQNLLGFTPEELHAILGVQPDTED
# In short: as §1
# ETV3 = target: T8, ETV3 (Homo sapiens, UniProt P41162-2 1-143)
# T8 sequence: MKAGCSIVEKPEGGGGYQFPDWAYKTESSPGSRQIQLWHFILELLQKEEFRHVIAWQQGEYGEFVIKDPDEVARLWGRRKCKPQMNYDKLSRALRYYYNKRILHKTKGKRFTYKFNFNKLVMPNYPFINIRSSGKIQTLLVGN
# In short: as §1
# ETV6 = ETV6 (Homo sapiens, UniProt P41212 1-452)
# Sequence of ETV6 (P41212 whole entry): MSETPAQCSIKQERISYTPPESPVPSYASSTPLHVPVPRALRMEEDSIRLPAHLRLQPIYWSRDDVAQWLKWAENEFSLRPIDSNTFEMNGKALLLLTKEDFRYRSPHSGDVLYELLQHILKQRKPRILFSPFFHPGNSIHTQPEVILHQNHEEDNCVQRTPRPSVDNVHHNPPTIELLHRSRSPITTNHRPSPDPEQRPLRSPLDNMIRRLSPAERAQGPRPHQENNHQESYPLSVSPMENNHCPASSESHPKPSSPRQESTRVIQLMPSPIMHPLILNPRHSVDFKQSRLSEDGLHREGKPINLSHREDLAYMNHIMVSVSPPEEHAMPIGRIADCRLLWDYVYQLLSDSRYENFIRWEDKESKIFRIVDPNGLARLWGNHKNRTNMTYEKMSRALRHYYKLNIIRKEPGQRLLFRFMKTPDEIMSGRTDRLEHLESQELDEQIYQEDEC
# In short: as §1
# SPIC = target: T9, SPIC (Homo sapiens, UniProt Q8N5J4 1-248)
# T9 sequence: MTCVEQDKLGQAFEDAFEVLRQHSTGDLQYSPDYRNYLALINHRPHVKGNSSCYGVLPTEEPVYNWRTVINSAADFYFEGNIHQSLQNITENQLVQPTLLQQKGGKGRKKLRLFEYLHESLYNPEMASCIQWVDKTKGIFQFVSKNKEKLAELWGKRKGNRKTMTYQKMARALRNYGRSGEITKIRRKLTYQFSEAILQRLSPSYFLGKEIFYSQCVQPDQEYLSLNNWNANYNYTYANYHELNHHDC
# In short: as §1
Sequence,binding signal (ELK1),binding signal (GABPA),binding signal (ERG),binding signal (ELF1),binding signal (SPIB),binding signal (ETV5),binding signal (ELF4),binding signal (ELK4),binding signal (ETV1),binding signal (ERF),binding signal (ETV3L),binding signal (ETS2),binding signal (ETV3),binding signal (ETV6),binding signal (SPIC)
GCAATC,"1.05 fold enrichment (6-mer frequency, TF over GST control)","1.04 fold enrichment (6-mer frequency, TF over GST control)","1.03 fold enrichment (6-mer frequency, TF over GST control)","1.09 fold enrichment (6-mer frequency, TF over GST control)","1.05 fold enrichment (6-mer frequency, TF over GST control)","1.06 fold enrichment (6-mer frequency, TF over GST control)","1.02 fold enrichment (6-mer frequency, TF over GST control)","1.07 fold enrichment (6-mer frequency, TF over GST control)","1.06 fold enrichment (6-mer frequency, TF over GST control)","1.03 fold enrichment (6-mer frequency, TF over GST control)","1.01 fold enrichment (6-mer frequency, TF over GST control)","1.04 fold enrichment (6-mer frequency, TF over GST control)","1.06 fold enrichment (6-mer frequency, TF over GST control)","1.11 fold enrichment (6-mer frequency, TF over GST control)",
ACGCTC,,"1.05 fold enrichment (6-mer frequency, TF over GST control)","1.01 fold enrichment (6-mer frequency, TF over GST control)","1.07 fold enrichment (6-mer frequency, TF over GST control)",,"1.01 fold enrichment (6-mer frequency, TF over GST control)","1.08 fold enrichment (6-mer frequency, TF over GST control)","1.01 fold enrichment (6-mer frequency, TF over GST control)",,,,,,,"1 fold enrichment (6-mer frequency, TF over GST control)"
